Bioassay records (PubChem)
Rows were chosen to be rich in hits. Some 12% of all compounds tested hit in one or more screens of this group.
SARS PLP yeast – inhibitors of SARS-CoV papain-like protease in yeast; S. cerevisiae expressing SARS-CoV PLpro, growth rescue; Potency, µM (titrated, usually from 32.9 µM), inactives show at the top dose activity, positive = growth rescue, most hits filed as activators; 330,000 compounds, 0.19% hits; AID 485353; calls by dose curve; note: 0% is about no effect; nearly all actives have a fitted effect of over 55% in size
Sm TGR inh – inhibitors of Schistosoma mansoni thioredoxin glutathione reductase. Q962Y6. purified TGR, DTNB reduction, TNB absorbance 405 nm. Potency, µM (series often up to 114 µM), for the others: at the top dose activity change, negative = inhibition, actives largely listed as inhibitors. 360,000 compounds, 3% hits. AID 485364; note: % is set by controls: 0 for no effect and ±100 for the full control effect; nearly all actives have a fitted effect of over 60% in size
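TGR 20 nM + NADPH 100 uM (dispensed conc.), cpd preinc 15 min RT; start with NADPH (500 uM addition) then DTNB (15 mM addition). Kinetic TNB absorbance, 405 nm filter. Four-parameter Hill fit across titration.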
Pf growth 48h – inhibits P. falciparum growth in the first generation, 48 h; P. falciparum luciferase growth in erythrocytes, 48 h; Potency, µM (series often up to 28.7 µM), without a hit: top-dose activity change, negative = inhibition, usual class: inhibitors; 310,000 compounds, 5.9% hits; note: % is set by controls: 0 for no effect and ±100 for the full control effect
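Firefly luciferase activity from engineered P. falciparum reports growth; inhibitors lower the luminescent signal. Cultures contained 2% hematocrit erythrocytes at 0.1% final parasitemia.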
Pf growth 96h – inhibits malaria parasite growth, 96 h; 320,000 compounds, 6.9% hits; P. falciparum luciferase reporter growth, 96 h; Potency, µM (doses to about 28.7 µM), inactives show at the highest dose activity change, negative = inhibition, actives largely listed as inhibitors; AID 504834; note: % is set by controls: 0 for no effect and ±100 for the full control effect
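P. falciparum expressing integrated firefly luciferase, in erythrocytes at 2% hematocrit, 0.05% parasitemia, incubated with compounds 96 h at 37 C, 5% CO2. Growth inhibition read as loss of luminescence; two-generation exposure targets delayed-death apicoplast inhibitors.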
Active calls of the source: *; ? = inconclusive; . = no result shown. Unless noted, calls come from the whole dose curve; as a rule, active = well fitted curve in the direction sought with a large enough effect; inconclusive = small, poorly fitted or top-dose-only effect, or another doubt; inactive = no such curve, though single readings can be large; an effect the other way counts as inactive or inconclusive. Potency is the fitted concentration of half-maximal effect.

SMILES	SARS PLP yeast	Sm TGR inh	Pf growth 48h	Pf growth 96h
CCN(CC)CCN1C(=O)c2oc3ccccc3c(=O)c2C1c1ccc(F)cc1 (stereo unspecified)	3.4%	?	2.94µM*	9.28µM*
Cc1cc(NC(=O)C2C3C(=O)N(c4cccnc4)C(C(=O)NC(C)(C)C)C34C=CC2(C)O4)no1 (stereo unspecified)	0.3%	1.2%	-11.2%	13.1µM*
CCNC(=O)O/N=C1\CCCCC1c1ccc([N+](=O)[O-])cc1[N+](=O)[O-] (stereo unspecified)	-2.3%	12.6µM*	?	?
C=CCNC(=O)c1ccc(CN2CCC(Cc3ccccc3)CC2)cc1	-3.5%	-13.7%	10.4µM*	-15.3%
Cc1ccc(C)n1-c1ccc(NC(=O)c2ccccc2)cc1	8.2%	-18.4%	?	11.7µM*
CCc1ccc(S(=O)(=O)c2nnn(-c3ccc(F)cc3)c2N)cc1	.	1.5%	.	.
CCCc1cc(=O)oc2c(C)c(OCC(=O)Nc3cccnc3)ccc12	-4.6%	3.1%	3.29µM*	2.33µM*
CCn1c2ccccc2c2nnc(N3CCN(c4cccc(Cl)c4)CC3)nc21	.	-2.2%	.	.
COc1ccc(N(CC(=O)N2CCc3ccccc3C2)S(C)(=O)=O)cc1Cl	15.9%	-14.7%	-5.6%	?
CCOC(=O)N1CCC(n2c(SCC(=O)N3CCC(C)CC3)nc3ccccc3c2=O)CC1	5.3%	-25.1%	10.4µM*	4.65µM*
Cc1ccc(CS(=O)Cc2ccc(C(=O)NC3CCCCCC3)o2)cc1 (stereo unspecified)	17.8%	?	-3.7%	?
Cc1ccc(CNC(=O)CSc2nc3ccccc3nc2Cc2ccc(C)cc2)cc1	.	-6.0%	.	.
FC(F)(F)c1cnc(NNC(=S)Nc2cccnc2)c(Cl)c1	-1.4%	-9.3%	?	?
O=C(Nc1ccc2c(c1)CCC2)C1CCN(c2c3c(nc4ncnn24)CCC3)CC1	1.3%	-30.9%	11.7µM*	-8.6%
Cc1ccccc1NC(=O)COc1ccc2oc3c(c2c1)CCCC3	.	1.0%	.	.
COC(=O)C1=C(c2ccc(-c3ccccc3)c(F)c2)C[C@@H]2CC[C@H]1N2C(=O)NCCOc1ccccc1Cl	2.5%	0.1%	10.4µM*	?
Cc1ccccc1CNC(=O)Cn1c(=O)c2cccn2c2cccnc21	.	-0.1%	.	.
CCOC(=O)N1CCC(n2c(SCC(=O)NCc3ccccc3)nc3ccccc3c2=O)CC1	4.3%	2.2%	?	?
COc1ccc(NC(=O)C2CCN(S(C)(=O)=O)CC2)cc1OC	4.1%	4.3%	-1.2%	14.8%
O=C(Nc1ccc(Cl)cc1C(=O)Nc1ccncc1)c1ccco1	4.0%	39.8µM*	?	.
Cc1ccc(NC(=O)C2CCN(S(=O)(=O)c3ccc4c(c3)NC(=O)CO4)CC2)cc1	3.1%	4.3%	?	13.1µM*
CC1CCc2c(C(=O)NCCCN3CCOCC3)csc2C1 (stereo unspecified)	-12.7%	-9.8%	5.0%	.
COc1ccccc1-n1c(SCC(=O)N2CCc3ccccc32)nc2c(c1=O)SCC2	2.4%	-8.5%	11.7µM*	?
Cc1ccc(CN2CCCn3nc(C(=O)NCc4ccc(N(C)C)cc4)cc3C2=O)cc1	.	2.1%	.	.
Cc1c([N+](=O)[O-])c(C(=O)Sc2ccc(Br)cc2)nn1C	-5.6%	0.501µM*	?	?
SMILES	SARS PLP yeast	Sm TGR inh	Pf growth 48h	Pf growth 96h
Cc1ccc(NC(=O)C2CCN(S(C)(=O)=O)CC2)cc1Cl	-0.4%	-28.3%	-7.8%	?
O=C(NCCOC(=O)c1c(F)cccc1Cl)c1c(F)cccc1Cl	-1.0%	12.1%	?	?
C#CCOCCOCCOCCNc1nc(N2CCN(C(=O)CCCCCCCCCCNC(=O)[C@H](CO)n3cc(CCCSC)nn3)CC2)nc(N2CCN(C(=O)CCCCCCCCCCNC(=O)[C@H](CCCN=C(N)N)n3cc(C[C@@H](C)CC)nn3)CC2)n1	-0.3%	-22.6%	1.47µM*	5.22µM*
CC1=CC(c2ccccc2)n2nc(N3C(=O)CCC3=O)nc2N1 (stereo unspecified)	2.3%	52.5%	-4.4%	-10.7%
O=C(C[C@H]1C/C=C\CC[C@H](Cc2ccc(F)cc2)C(=O)OC[C@H]2CCCN2C1=O)N[C@@H](CO)Cc1ccccc1	-1.0%	.	.	.
COc1ccccc1COC(=O)c1cccc(S(=O)(=O)N2CCCC2)c1	-4.9%	9.3%	?	?
Cc1nnc(NC(=O)CSc2nccn2-c2cccc(Cl)c2)s1	.	6.2%	.	.
O=C(O)C1CC=CCC1C(=O)Nc1ccc(S(=O)(=O)N2CCCc3ccccc32)cc1 (stereo unspecified)	0.9%	-28.4%	-1.2%	10.4µM*
COC(=O)c1c(C(=O)OC)c(-c2cccc(C)c2)n2c1CS(=O)(=O)C2	-2.1%	60.6%	.	?
CC(C)Sc1ccc([N+](=O)[O-])cc1C(=O)Nc1ccncc1	-0.9%	-4.8%	?	1.17µM*
Cc1cccc2cc(C#N)c(NCCNS(=O)(=O)c3ccc4c(c3)OCCO4)nc12	0.2%	-32.2%	-15.0%	5.22µM*
O=C(Nc1c2c(nn1-c1ccc(F)cc1)CS(=O)(=O)C2)C1CCCC1	-3.5%	-13.0%	3.6%	10.4µM*
C#CCOCCOCCOCCNc1nc(N2CCN(C(=O)CCCCCCCCCCNC(=O)Cn3cc(CCCCCN)nn3)CC2)nc(N2CCN(C(=O)CCCCCCCCCCNC(=O)Cn3cc(CCCCCN)nn3)CC2)n1	?	-35.7%	1.65µM*	6.57µM*
COc1ccc(CNC(=O)C2CCC(CNS(=O)(=O)c3ccccc3)CC2)cc1 (stereo unspecified)	1.3%	4.0%	3.7µM*	0.0%
CCC(=O)N1CCN(c2nc(-c3ccccc3)c3c(c2C#N)CCCC3)CC1	-24.9%	-22.5%	.	-17.2%
CC(NC(=O)c1ccc([N+](=O)[O-])o1)C1CC2CCC1C2 (stereo unspecified)	-88.6%	.	.	.
CSc1nc2n(n1)C(C)C1=C(CCCC1=O)N2 (stereo unspecified)	-0.9%	9.1%	3.3%	2.94µM*
CCc1ccc2c(c1)NC(c1cccnc1)=NC(c1ccc(C(C)(C)C)cc1)=N2	.	-9.0%	.	.
CCOCCCNC(=O)C(c1ccc(C)cc1)N(Cc1ccc2c(c1)OCO2)C(=O)c1ccccc1O (stereo unspecified)	.	-18.7%	.	.
Cc1nc(N2CCOCC2)c2c(C(=O)N3CCN(c4cccc(C)c4C)CC3)c(C)oc2n1	.	24.6%	.	.
Cc1cc(C)c2cc(C(=O)Nc3ccc(C)c(F)c3)[nH]c2c1	-3.3%	-7.8%	11.7µM*	?
COc1ccc(N2C(=O)CC(c3ccc(OC(C)C)cc3)C2=O)cc1 (stereo unspecified)	-1.2%	3.0%	.	7.38µM*
CCCCS(=O)(=O)c1oc(-c2cccs2)nc1S(=O)(=O)c1ccc(F)cc1	.	1.58µM*	.	.
CCCCNS(=O)(=O)c1ccc(C)c(-c2nnc3c4ccccc4c(C)nn23)c1	.	-3.6%	.	.
CC1=CC(=O)c2ccccc2C1=O	-23.7%	28.2µM*	?	15.1µM*
